In PubChem BioAssay (EPA / NIEHS):
Values joined by “and” are separate entries in the source; they are usually repeats but may differ in a detail not shown here. Equal entries are not always repeated. Results filed as inconclusive are left out. Some compounds were tested as several samples or in several runs, with calls that do not always agree. Active and inactive are the calls of the source. How the source made its calls, unless noted: active means hit-call score of the fitted dose curve at least 0.9, where 1 is the maximum; inactive means score below 0.9.

Legend:
[1] = CCTE_Shafer_MEA_acute_network_burst_percentage: CCTE's Neural Acute Assay for Percentage of Network Bursts, Shafer Lab (AID 2284022);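 further: curves fitted for loss so actives lower network burst percentage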
Method in brief: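 Cortical neurons from rat were grown over microelectrode arrays and used on day 13 or 15 in vitro. Wells with at least 10 active electrodes received test chemical at 0.03-40 uM. Activity during 40 min of exposure was compared with the preceding 40-min baseline.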

[2] = CCTE_Shafer_MEA_acute_cross_correlation_area: CCTE's Neural Acute Assay for Area of Cross Correlation, Shafer Lab (AID 2284024);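 further: area under pooled inter-electrode spike cross-correlation near zero lag as percent change from own baseline; curves fitted for loss of cross-correlation area so actives lower synchrony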
Method in brief: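 Acute exposure of mature rat cortical networks (day 13 or 15 post-plating) to 0.03-40 uM compound. Spontaneous spiking on MEA, 40 min pre- and post-dose at 37 C.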

[3] = CCTE_Shafer_MEA_acute_cross_correlation_HWHM: CCTE's Neural Acute Assay for Cross Correlation at Half Width at Half Maximum, Shafer Lab (AID 2284026);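 further: percent change per well from pre-dose baseline in spike cross-correlogram half width; hits are a decrease in cross-correlogram half width relative to DMSO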
Method in brief: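 Primary cortex (rat), MEA, DIV 13/15; compound 0.03-40 uM; 40 min pre + 40 min post at 37 C; spike threshold 8x rms; wells need ≥10 active electrodes; endpoint = % change in cross-correlogram HWHM vs baseline, DMSO negative control.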

[4] = CCTE_Shafer_MEA_acute_synchrony_index: CCTE's Neural Acute Assay for Synchrony, Shafer Lab (AID 2284027);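 further: fitted for loss of signal so actives lower synchrony relative to DMSO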
Method in brief: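 Readout is percent change in the unitless network synchrony index (0 low, 1 high) between a 40-min baseline and a 40-min recording in compound. Cultures were primary rat cortical neurons on MEAs, treated at 0.03-40 uM on DIV 13 or 15.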

[5] = CCTE_Deisenroth_AIME_96WELL_CTox_Active: Cytotoxicity Assessment (CTOX) in CCTE's 96-well Estrogen Receptor Transactivation Assay with AIME metabolic competence (metabolism positive), Deisenroth Lab (AID 2284028; active means hit-call score of the fitted dose curve at least 0.9, where 1 is the maximum)
Method in brief: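 Chemicals (0.002–200 uM) were first incubated 2 h with alginate-immobilized phenobarbital/beta-naphthoflavone-induced male rat liver S9; conditioned medium then went onto VM7Luc4E2 cells for 24 h, with viability read by protease-substrate fluorescence, fitted bidirectionally.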

[6] = molecular target: Estrogen receptor (Homo sapiens) (UniProt P03372); assay: CCTE_Deisenroth_AIME_384WELL_LUC_Active: CCTE's 384-well Estrogen Receptor Transactivation Assay with AIME metabolic competence (ERTA luciferase; metabolism positive), Deisenroth Lab (AID 2284030; active means hit-call score of the fitted dose curve at least 0.9, where 1 is the maximum)
Method in brief: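 In this metabolism-positive format, a 2-hour exposure to alginate-immobilized rat S9 precedes a 24 hour luciferase transactivation readout in VM7Luc4E2 cells. Dosing spans 10 concentrations from 0.002 to 200 uM.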

[7] = CCTE_Shafer_MEA_dev_firing_rate_mean: CCTE's Neural Network Formation Assay for Mean Firing Rate, Shafer Lab (AID 2284031);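 on AC50: curve fitted for loss of firing so AC50 reflects decreased mean firing rate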
Method in brief: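 Rat primary cortical neurons were seeded on multielectrode arrays and treated from plating through day 12, with redosing at each feed. Spontaneous spiking was recorded four times; mean firing rate AUC was fitted downward against DMSO.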

[8] = CCTE_Shafer_MEA_dev_per_burst_spike_percent: CCTE's Neural Network Formation Assay for Percent of Spikes in a Burst, Shafer Lab (AID 2284032);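 further: fitted as a decrease in burst spike percentage below DMSO baseline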
Method in brief: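 Rat primary cortical neurons on 16-electrode MEA wells, dosed from plating day 0 for 12 days with renewal on DIV 5 and 9; spikes-in-bursts percentage averaged over bursting electrodes, collapsed as AUC across days 5, 7, 9, 12; loss direction versus DMSO.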

[9] = CCTE_Deisenroth_AIME_384WELL_CTox_Active: Cytotoxicity Assessment (CTOX) in CCTE's 384-well Estrogen Receptor Transactivation Assay with AIME metabolic competence (metabolism positive), Deisenroth Lab (AID 2284037; active means hit-call score of the fitted dose curve at least 0.9, where 1 is the maximum;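 further: activity means signal loss indicating cell death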)
Method in brief: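 Chemicals pre-incubated 2 hours with alginate-immobilised phenobarbital/beta-naphthoflavone-induced male Sprague Dawley rat liver S9, then conditioned medium applied 24 hour to VM7Luc4E2 cells. Viability by fluorogenic protease substrate; 10-point series 0.002 - 200 uM.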

[10] = CCTE_Deisenroth_AIME_384WELL_CTox_Inactive: Cytotoxicity Assessment (CTOX) in CCTE's 384-well Estrogen Receptor Transactivation Assay without AIME metabolic competence (metabolism negative), Deisenroth Lab (AID 2284039; active means hit-call score of the fitted dose curve at least 0.9, where 1 is the maximum;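 further: cell viability via live-cell protease substrate cleaved to fluorescent probe; cells exposed 24 h to medium preincubated 2 h with alginate-water beads without S9; loss of fluorescence signal means loss of viability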)
Method in brief: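 VM7Luc4E2 cells, metabolism-negative arm: test chemicals (0.002–200 uM, 10 points) pre-incubated 2 h with alginate-water microspheres, then medium transferred to cells for 24 h. Viability read as protease-substrate cleavage to fluorescent probe; loss-of-signal, bidirectional fitting.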

[11] = CCTE_Shafer_MEA_dev_active_electrodes_number: CCTE's Neural Network Formation Assay for Number of Active Electrodes, Shafer Lab (AID 2284040; active means hit-call score of the fitted dose curve at least 0.9, where 1 is the maximum;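 further: potency for loss of active electrodes versus DMSO so lower counts are hits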)
Method in brief: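 Primary rat cortical neurons on 16-electrode MEA wells, exposed from day 0 through day 12 with compound renewed at DIV 5 and 9 feeds. Active electrodes (mean firing ≥5 spikes/min) counted at DIV 5, 7, 9, 12; trapezoidal AUC across days, loss-of-signal versus DMSO.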

[12] = molecular target: Estrogen receptor (Homo sapiens) (UniProt P03372); assay: CCTE_Deisenroth_AIME_384WELL_LUC_Shift: CCTE's 384-well Estrogen Receptor Transactivation Assay with AIME metabolic competence data shift (ERTA luciferase; difference in metabolism positive and negative), Deisenroth Lab (AID 2284041);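 further: shift is response with S9 minus without S9 so positive means metabolism raised ER signal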
Method in brief: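 Chemicals (0.002–200 uM, 10 points) pre-incubated 2 h with alginate-encapsulated induced male Sprague Dawley rat liver S9 or S9-free, then medium applied 24 h to VM7Luc4E2 cells; luciferase. Endpoint is per-concentration difference, S9-positive minus negative.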

[13] = CCTE_Shafer_MEA_dev_burst_rate: CCTE's Neural Network Formation Assay for Burst Rate, Shafer Lab (AID 2284042);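 on AC50: potency for loss of burst rate below DMSO control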
Method in brief: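 Primary rat cortical neurons on PEI-coated 48-well MEA plates (laminin added with cells at plating) (16 electrodes/well), exposed from plating to day 12, dosing renewed at DIV 5 and 9. Burst rate averaged over active electrodes, recorded DIV 5, 7, 9, 12, summarized as AUC; loss versus DMSO.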

[14] = CCTE_Shafer_MEA_dev_bursting_electrodes_number: CCTE's Neural Network Formation Assay for Number of Bursting Electrodes, Shafer Lab (AID 2284043; active means hit-call score of the fitted dose curve at least 0.9, where 1 is the maximum;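 further: potency is for loss of bursting electrodes relative to DMSO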)
Method in brief: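 Primary rat cortical neurons plated on 16-electrode MEA wells, exposed from day 0 with compound renewed at DIV 5 and 9. Electrodes bursting ≥1 burst per 2 min counted on days 5, 7, 9 and 12; trapezoidal AUC across days, fitted for loss versus DMSO.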

[15] = CCTE_Shafer_MEA_dev_per_burst_interspike_interval: CCTE's Neural Network Formation Assay for Burst Interspike Interval, Shafer Lab (AID 2284044);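 further: mean spike spacing inside bursts as AUC over recordings on days 5 7 9 12; potency for a decrease of within-burst interspike interval below DMSO level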
Method in brief: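 Developmental network-formation MEA in primary rat cortical cultures with exposure spanning days 0–12. Within-burst ISI is averaged per well and integrated across recording days by area under the curve, with DMSO as negative control baseline.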

[16] = CCTE_Shafer_MEA_dev_burst_duration_mean: CCTE's Neural Network Formation Assay for Mean Burst Duration, Shafer Lab (AID 2284045);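 on AC50: curve fitted for loss meaning shorter burst duration than DMSO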
Method in brief: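 Primary rat cortical neurons on 48-well 16-electrode MEA plates, exposed from day 0 with renewal at DIV 5 and 9; spontaneous activity recorded on days 5, 7, 9, 12. Well-mean burst duration across bursting electrodes, collapsed as trapezoidal AUC; DMSO baseline.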

[17] = CCTE_Shafer_MEA_dev_interburst_interval_mean: CCTE's Neural Network Formation Assay for Mean Interburst Interval, Shafer Lab (AID 2284046);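 further: well-mean interburst interval of bursting electrodes as AUC over four recording days; curve fitted for decrease in interburst interval relative to DMSO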
Method in brief: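 Recordings on days 5, 7, 9 and 12 give well-mean interburst interval across actively bursting electrodes, summarized as area under the curve. Cultures: rat cortical neurons, continuous exposure from day 0, compound renewed at feeds; decrease analyzed versus DMSO.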

[18] = molecular target: Estrogen receptor (Homo sapiens) (UniProt P03372); assay: CCTE_Deisenroth_AIME_96WELL_LUC_Active: CCTE's 96-well Estrogen Receptor Transactivation Assay with AIME metabolic competence (ERTA luciferase; metabolism positive), Deisenroth Lab (AID 2284023; active means hit-call score of the fitted dose curve at least 0.9, where 1 is the maximum)
Method in brief: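 Chemicals pre-incubated 2 h with alginate-immobilized phenobarbital/beta-naphthoflavone-induced male Sprague Dawley rat liver S9, then medium transferred to VM7Luc4E2 cells for 24 h luciferase read-out. 10-point series 0.002 - 200 uM; fitted relative to 17beta-estradiol.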

[19] = molecular target: Estrogen receptor (Homo sapiens) (UniProt P03372); assay: CCTE_Deisenroth_AIME_96WELL_LUC_Inactive: CCTE's 96-well Estrogen Receptor Transactivation Assay without AIME metabolic competence (ERTA luciferase; metabolism negative), Deisenroth Lab (AID 2284025; active means hit-call score of the fitted dose curve at least 0.9, where 1 is the maximum)
Method in brief: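 VM7Luc4E2 breast cells, luciferase read 24 h after dosing with medium pre-incubated 2 h on alginate-water lids (metabolism negative). 10-point series 0.002–200 uM, single technical replicate, n≥4; fit relative to 17beta-estradiol.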

[20] = CCTE_Deisenroth_AIME_96WELL_CTox_Inactive: Cytotoxicity Assessment (CTOX) in CCTE's 96-well Estrogen Receptor Transactivation Assay without AIME metabolic competence (metabolism negative), Deisenroth Lab (AID 2284029; active means hit-call score of the fitted dose curve at least 0.9, where 1 is the maximum)
Method in brief: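 Chemicals (0.002 - 200 uM, 10 points) incubated 2 h with alginate-water microspheres (no S9), then medium moved onto VM7Luc4E2 cells for 24 h. Viability by protease-substrate cleavage to fluorescent probe; bidirectional fitting.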

Measured: AC50

Estrogen receptor (Homo sapiens), sequence (P03372 whole entry, looked up): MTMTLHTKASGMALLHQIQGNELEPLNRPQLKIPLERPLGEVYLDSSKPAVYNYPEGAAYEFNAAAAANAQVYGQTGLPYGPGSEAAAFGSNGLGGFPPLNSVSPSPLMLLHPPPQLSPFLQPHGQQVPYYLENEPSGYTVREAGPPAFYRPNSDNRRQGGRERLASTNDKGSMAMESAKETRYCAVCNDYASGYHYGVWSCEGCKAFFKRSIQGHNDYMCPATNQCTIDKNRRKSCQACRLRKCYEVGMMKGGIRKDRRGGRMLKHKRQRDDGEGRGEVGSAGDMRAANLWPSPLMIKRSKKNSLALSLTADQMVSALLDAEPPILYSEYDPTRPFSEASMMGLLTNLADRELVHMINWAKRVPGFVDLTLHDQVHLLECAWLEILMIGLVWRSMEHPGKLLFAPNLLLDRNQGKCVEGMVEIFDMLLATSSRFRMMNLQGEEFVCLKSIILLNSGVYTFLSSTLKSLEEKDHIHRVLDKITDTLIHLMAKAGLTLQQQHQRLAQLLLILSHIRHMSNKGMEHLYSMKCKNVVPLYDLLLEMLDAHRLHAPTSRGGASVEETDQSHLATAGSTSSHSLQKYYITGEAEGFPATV

NC(=O)N(O)[C@@H]1C=C[C@H](Oc2cccc(Oc3ccc(F)cc3)c2)C1
inactive: [1] | [2]
active: [3] 10 µM | [4] 10 µM

O=c1c(-c2ccc(O)cc2)coc2cc(O)ccc12
active: [3] 24.4 µM | [4] 12.2 µM
inactive: [1] | [2] | [5]

CN(C)C=O
inactive: [1] | [2] | [3] | [4]

CC#C[C@]1(O)CC[C@H]2[C@@H]3CCC4=CC(=O)CCC4=C3[C@@H](c3ccc(N(C)C)cc3)C[C@@]21C
active: [1] 16.2 µM | [3] 20 µM and 5.43 µM | [4] 16.2 µM and 7.18 µM | [7] 8.04 µM | [8] 6.81 µM and 22.9 µM | [11] 4.73 µM and 17.8 µM | [13] 5.1 µM | [14] 2.8 µM and 15 µM | [15] 4.01 µM and 5.66 µM | [16] 2.98 µM | [17] 2.69 µM
inactive: [1] | [2] | [6] | [7] | [9] | [10] | [12] | [13] | [16] | [17]

CCCOc1sc(C(=O)N2CCC(c3cc(CN)ccc3F)CC2)c(C)c1Br
inactive: [1] | [2] | [3] | [4]

Oc1cc2ccccc2c2ccccc12
inactive: [1] | [2] | [3] | [4] | [12]
active: [9] 19 µM | [10] 10.3 µM

CN1CCN(c2ccccc2/C=C2\SCCN(c3ccc(Cl)c(Cl)c3)C2=O)CC1
inactive: [1] | [2]
active: [3] 3.97 µM | [4] 34 µM

O=C(O)c1ccccc1C(c1ccc(O)cc1)c1ccc(O)cc1
inactive: [1] | [3] | [9] | [10]
active: [2] 20 µM | [4] 7.86 µM | [6] 123 µM | [12] 126 µM

CCCCC[C@H](O)CC(=O)CCc1ccc(O)c(OC)c1
inactive: [5] | [20]
active: [18] 26 µM | [19] 24.9 µM

CCCCCCCCCCCCN1CCCC1=O
active: [9] 100 µM | [10] 57.1 µM
inactive: [1] | [2] | [3] | [4] | [12]
